Test results published in PubChem BioAssay (NCATS).
Inconclusive results are not listed. Unmarked numbers belong to inactive results. Activity calls are given as the source filed them. The call rests on the fitted dose curve; in most records, active means well fitted cell-killing curve with a large enough effect; inconclusive means small, poorly fitted or top-dose-only effect, or effect the other way; inactive means no such curve, though single readings can be large or run the other way.

Experiment: Quantitative High-Throughput drug screen in 47 multiple myeloma cell lines against the NCATS MIPE library collection: JJN3_DSMZ cell viability assay (AID 1918966; further: nearly all actives have a fitted effect of over 50% in size)
Conditions: JJN3 myeloma cells viability, CellTiter-Glo ATP, 48 h; series mostly up to 45.8 µM; viability, % of DMSO: at the top concentration
Description: PI: Beverly A. Mock Ph.D.
Laboratory of Cancer Biology and Genetics,
Center for Cancer Research, National Cancer Institute,
National Institute of Health, Bethesda, Maryland
Drug resistance and disease progression are common in multiple myeloma (MM) patients, underscoring the need for new therapeutic combinations. […] We hypothesized that effective combinations would reduce MYC expression and enhance p16 activity. […] These preclinical data identify potentially useful drug combinations for evaluation in drug-resistant MM and reveal potential mechanisms of combined drug sensitivity.
Described herein is the primary MIPE qHTS used to cherrypick compounds. Validated compounds were then further tested for potential synergistic activiy.
[1] Peat TJ, Gaikwad SM, Dubois W, Gyabaah-Kessie N, Zhang S, Gorjifard S, Phyo Z, Andres M, Hughitt VK, Simpson RM, Miller MA, Girvin AT, Taylor A, Williams D, D'Antonio N, Zhang Y, Rajagopalan A, Flietner E, Wilson K, Zhang X, Shinn P, Klumpp-Thomas C, McKnight C, Itkin Z, Chen L, Kazandijian D, Zhang J, Michalowski AM, Simmons JK, Keats J, Thomas CJ, Mock BA. Drug combinations identified by high-throughput screening promote cell cycle transition and upregulate Smad pathways in myeloma. Cancer Lett. 2023 Aug 1;568:216284. doi: 10.1016/j.canlet.2023.216284. Epub 2023 Jun 24. PMID: 37356470; PMCID: PMC10408729.
SEQUENCE No. (e.g., 1, 2, 3, etc.); […] (e.g., Cells, Incubation, Reagent, etc.); VALUE and DESCRIPTION.
1; Cells; 5 uL; white, solid bottom 1536-well Greiner assay plate.
2; Compounds; 23 nL; Kalypsis pin tool (Wako USA) equipped with a 1536-well pin head to transfer to the assay plates.
3; Incubation; 48 hours; 37C incubation.
4; Reagent;5uL; CellTiter Glo (Promega).
5; Detector; 425V; Luminescence; Viewlux PerkinElmer.
NOTES (numbers refer to Sequence numbers above)
1. The cell-based screening methods employed in this study were like those previously published. Briefly, the corresponding myeloma cell lines were screened in 1,536-well plates with 500 cells, 5-uL per well for inhibition of cell viability (assessed by measuring ATP levels with CellTiterGlo).
2. NCATS MIPE 4.0 library of approved and investigational drugs were added using the Kalypsis pin tool. Wells treated with DMSO only for 100% viability and media only wells for 0% viability were used as controls.
3. The assay plates were covered and incubated for 48 hours in a 37C, 5% CO2 incubator with controlled humidity.
4. After 48 hours, CellTilter-GloTM luminescent substrate mix (Promega) reagent was added to the assay plate and plates we incubated for 5 min at room temperature.
5. Signal was measured as median relative luminescence units on a ViewLux (PerkinElmer) multiplate reader.
[1] Heske CM, Davis MI, Baumgart JT, Wilson K, Gormally MV, Chen L, Zhang X, Ceribelli M, Duveau DY, Guha R, Ferrer M, Arnaldez FI, Ji J, Tran HL, Zhang Y, Mendoza A, Helman LJ, Thomas CJ. Matrix Screen Identifies Synergistic Combination of PARP Inhibitors and Nicotinamide Phosphoribosyltransferase (NAMPT) Inhibitors in Ewing Sarcoma. Clin Cancer Res. 2017 Dec 1;23(23):7301-7311. doi: 10.1158/1078-0432.CCR-17-1121. Epub 2017 Sep 12. PMID: 28899971; PMCID: PMC6636827.
Potency means the concentration at half of the fitted maximal effect.

| Structure (SMILES) | Potency | viability, % of DMSO |
| --- | --- | --- |
| COc1ccc2c(c1OC)CN1CCc3cc4c(cc3C1C2)OCO4 (stereo not given) | 16.6 µM (active) | – |
| Cc1cc(SCc2sc(-c3ccc(C(F)(F)F)c(F)c3)nc2C)ccc1OCC(=O)O | – | 130% |
| COC[C@H]1OC(=O)c2coc3c2[C@@]1(C)C1=C(C3=O)C2CCC(=O)[C@@]2(C)C[C@H]1OC(C)=O (stereo not given in full) | 10.5 µM (active) | – |
| CNC(=O)N1N=C(c2ccc(N)cc2)c2cc3c(cc2CC1C)OCO3 (stereo not given) | 1.32 µM (active) | – |
| CC(C)CC(N(C)C)C1(c2ccc(Cl)cc2)CCC1 (stereo not given) | – | 98.7% |
| C[C@@H]1[C@@H](C(=O)C[C@H]2O[C@@H]3O[C@]4(C)CC[C@@H]5[C@H](C)CC[C@@H]([C@H]2C)[C@@]35OO4)O[C@@H]2O[C@]3(C)CC[C@H]4[C@H](C)CC[C@@H]1[C@@]24OO3 | 0.296 µM (active) | – |
| Fc1ccc(C(OCCN2CCN(CCCc3ccccc3)CC2)c2ccc(F)cc2)cc1 | 23.5 µM (active) | – |
| CC(O)(CS(=O)(=O)c1ccc(F)cc1)C(=O)Nc1ccc(C#N)c(C(F)(F)F)c1 (stereo not given) | 4.69 µM (active) | – |
| Cc1sc2c(c1C)C(c1ccc(Cl)cc1)=N[C@@H](CC(=O)OC(C)(C)C)c1nnc(C)n1-2 | 0.296 µM (active) | – |
| C#CCN(C)[C@H](C)Cc1ccccc1 | 8.33 µM (active) | – |
| Cn1cc(C2=C(c3cn(C4CCN(Cc5ccccn5)CC4)c4ccccc34)C(=O)NC2=O)c2ccccc21 | 14.8 µM (active) | – |
| CN(C)CCN(C)CCc1ccc(Cl)c(Cl)c1 | – | 125% |
| COC[C@@H](NC(C)=O)C(=O)NCc1ccccc1 | – | 119% |
| C[C@@H]1O[C@@H](O[C@H]2C[C@@H](O)[C@]3(CO)[C@H]4[C@H](O)C[C@]5(C)[C@@H](C6=CC(=O)OC6)CC[C@]5(O)[C@@H]4CC[C@]3(O)C2)[C@H](O)[C@H](O)[C@H]1O | 0.105 µM (active) | – |
| C=C(C)[C@H]1Cc2c(ccc3c2O[C@@H]2COc4cc(OC)c(OC)cc4[C@@H]2C3=O)O1 | 7.43 µM (active) | – |
| N[C@@H](Cc1ccc(N(CCCl)CCCl)cc1)C(=O)O | 11.8 µM (active) | – |
| NCC1(CC(=O)O)CCCCC1 | – | 154% |
| C[C@@H]1[C@@H](CC(C[C@H]2O[C@@H]3O[C@]4(C)CC[C@@H]5[C@H](C)CC[C@@H]([C@H]2C)[C@@]35OO4)C[S+](=O)([O-])c2ccc(COC(=O)N(C)C)cc2)O[C@@H]2O[C@]3(C)CC[C@H]4[C@H](C)CC[C@@H]1[C@@]24OO3 (stereo not given in full) | 0.148 µM (active) | – |
| O=c1[nH]c2ccccc2n1CCCN1CCC(n2c(=O)[nH]c3cc(Cl)ccc32)CC1 | – | 122% |
| COC1(CS(=O)c2ccccc2)CCN(CCc2c[nH]c3ccc(F)cc23)CC1 (stereo not given) | – | 92% |
